# Results from the supplement of paper PMC8728848.
# About 410 targets per protein were measured; listed, in parts, are those with the strongest signals and a random draw of the rest.
# B1: SynCAM (Mus musculus) (protein)
# chain: MASAVLPSGSQCAAAAAVAAAAAPPGLRLRLLLLLLSAAALIPTGDGQNLFTKDVTVIEGEVATISCQVNKSDDSVIQLLNPNRQTIYFRDFRPLKDSRFQLLNFSSSELKVSLTNVSISDEGRYFCQLYTDPPQESYTTITVLVPPRNLMIDIQKDTAVEGEEIEVNCTAMASKPATTIRWFKGNKELKGKSEVEEWSDMYTVTSQLMLKVHKEDDGVPVICQVEHPAVTGNLQTQRYLEVQYKPQVHIQMTYPLQGLTREGDAFELTCEAIGKPQPVMVTWVRVDDEMPQHAVLSGPNLFINNLNKTDNGTYRCEASNIVGKAHSDYMLYVYDPPTTIPPP
# Experiments:
# Assay in all cases: glycan array binding signal (z-score within array); higher = stronger binding
# Conditions in all cases: glycan notation: IUPAC condensed, linker removed
# [1] = molecular target: Fuc(a1-2)Gal(b1-3)GalNAc(b1-3)Gal
# How it was run: (§1)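 Columns mapping to the same glycan were averaged after glycan names were converted to IUPAC-condensed notation. The data come from 3228 arrays in the Consortium for Functional Glycomics database, limited to those with an available protein sequence. Binding is reported as a within-array Z-score averaged across arrays of one protein sequence and across linkers.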
# [2] = molecular target: Fuc(a1-2)Gal(b1-3)GlcNAc(b1-3)GalNAc
# How it was run: as §1
# [3] = molecular target: Fuc(a1-2)Gal(b1-4)GlcNAc(b1-3)Gal(b1-4)GlcNAc(b1-2)Man(a1-3)[Fuc(a1-2)Gal(b1-4)GlcNAc(b1-3)Gal(b1-4)GlcNAc(b1-2)Man(a1-6)]Man(b1-4)GlcNAc(b1-4)GlcNAc
# How it was run: as §1
# [4] = molecular target: Fuc(a1-2)Gal(b1-4)GlcNAc(b1-3)[Fuc(a1-3)[Gal(b1-4)]GlcNAc(b1-6)]Gal(b1-4)Glc
# How it was run: as §1
# [5] = molecular target: Fuc(a1-2)[Gal(a1-3)]Gal(b1-4)Glc
# How it was run: as §1
# [6] = molecular target: Fuc(a1-2)[Gal(a1-3)]Gal(b1-4)GlcNAc
# How it was run: as §1
# [7] = molecular target: Fuc(a1-2)[GalNAc(a1-3)]Gal(b1-4)GlcNAc(b1-6)GalNAc
# How it was run: as §1
# [8] = molecular target: Fuc(a1-2)[GalNAc(b1-3)]Gal
# How it was run: as §1
# [9] = molecular target: Fuc(a1-3)[GalNAc(b1-4)]GlcNAc
# How it was run: as §1
# Gal(a1-6)Glc = molecular target: Gal(a1-6)Glc
# How it was run: as §1
# Gal(b1-2)Gal = molecular target: Gal(b1-2)Gal
# How it was run: as §1
# [10] = molecular target: Gal(b1-3)GlcNAc(b1-3)Gal(b1-4)Glc
# How it was run: as §1
# [11] = molecular target: Gal(b1-3)GlcNAc(b1-3)Gal(b1-4)GlcNAc(b1-3)Gal(b1-4)GlcNAc(b1-2)[Gal(b1-3)GlcNAc(b1-3)Gal(b1-4)GlcNAc(b1-3)Gal(b1-4)GlcNAc(b1-6)]Man(a1-6)[Gal(b1-3)GlcNAc(b1-3)Gal(b1-4)GlcNAc(b1-3)Gal(b1-4)GlcNAc(b1-2)Man(a1-3)]Man(b1-4)GlcNAc(b1-4)[Fuc(a1-6)]GlcNAc
# How it was run: as §1
# [12] = molecular target: Gal(b1-3)GlcNAc(b1-3)Gal(b1-4)[Fuc(a1-3)]GlcNAc
# How it was run: as §1
# [13] = molecular target: Gal(b1-3)GlcNAc(b1-3)GalNAc
# How it was run: as §1
# [14] = molecular target: Gal(b1-3)[Neu5Ac(a2-6)]GalNAc
# How it was run: as §1
# [15] = molecular target: Gal(b1-3)[Neu5Ac(b2-6)]GalNAc
# How it was run: as §1
# [16] = molecular target: Gal(b1-4)GlcNAc(b1-2)Man(a1-3)Man(b1-4)GlcNAc(b1-4)GlcNAc
# How it was run: as §1
# [17] = molecular target: Gal(b1-4)GlcNAc(b1-2)Man(a1-6)Man(b1-4)GlcNAc(b1-4)GlcNAc
# How it was run: as §1
# [18] = molecular target: Gal(b1-4)GlcNAc(b1-2)[Gal(b1-4)GlcNAc(b1-4)]Man(a1-3)[Gal(b1-4)GlcNAc(b1-2)[Gal(b1-4)GlcNAc(b1-6)]Man(a1-6)]Man(b1-4)GlcNAc(b1-4)GlcNAc
# How it was run: as §1
# [19] = molecular target: Gal(b1-4)GlcNAc(b1-3)Gal(b1-4)GlcNAc(b1-2)Man(a1-3)[Gal(b1-4)GlcNAc(b1-3)Gal(b1-4)GlcNAc(b1-2)Man(a1-6)]Man(b1-4)GlcNAc(b1-4)GlcNAc
# How it was run: as §1
# [20] = molecular target: Gal(b1-4)GlcNAc(b1-3)Gal(b1-4)GlcNAc(b1-2)[Gal(b1-4)GlcNAc(b1-3)Gal(b1-4)GlcNAc(b1-6)]Man(a1-6)[Gal(b1-4)GlcNAc(b1-3)Gal(b1-4)GlcNAc(b1-2)Man(a1-3)]Man(b1-4)GlcNAc(b1-4)GlcNAc
# How it was run: as §1
# [21] = molecular target: Gal(b1-4)GlcNAc(b1-3)Gal(b1-4)GlcNAc(b1-3)Gal(b1-4)GlcNAc(b1-2)Man(a1-3)[Gal(b1-4)GlcNAc(b1-3)Gal(b1-4)GlcNAc(b1-3)Gal(b1-4)GlcNAc(b1-2)Man(a1-6)]Man(b1-4)GlcNAc(b1-4)[Fuc(a1-6)]GlcNAc
# How it was run: as §1
# [22] = molecular target: Gal(b1-4)GlcNAc(b1-3)Gal(b1-4)GlcNAc(b1-3)[Gal(b1-4)GlcNAc(b1-3)Gal(b1-4)GlcNAc(b1-6)]GalNAc
# How it was run: as §1
# [23] = molecular target: Gal(b1-4)GlcNAc(b1-3)[Fuc(a1-3)GlcNAc(b1-6)]Gal(b1-4)Glc
# How it was run: as §1
# [24] = molecular target: Gal(b1-4)GlcNAc(b1-6)[Gal(b1-3)]GalNAc
# How it was run: as §1
# Gal3S(b1-4)Glc = molecular target: Gal3S(b1-4)Glc
# How it was run: as §1
# [25] = molecular target: Gal3S(b1-4)[Fuc(a1-3)]Glc6S
# How it was run: as §1
# [26] = molecular target: Gal3S(b1-4)[Fuc(a1-3)]GlcNAc6S
# How it was run: as §1
# Gal3S6S(b1-4)GlcNAc = molecular target: Gal3S6S(b1-4)GlcNAc
# How it was run: as §1
# Gal3S6S(b1-4)GlcNAc6S = molecular target: Gal3S6S(b1-4)GlcNAc6S
# How it was run: as §1
# [27] = molecular target: GalNAc(b1-3)Gal(a1-4)Gal(b1-4)GlcNAc
# How it was run: as §1
# GalNAc(b1-4)GlcNAc = molecular target: GalNAc(b1-4)GlcNAc
# How it was run: as §1
# [28] = molecular target: GlcNAc(a1-4)Gal(b1-4)GlcNAc
# How it was run: as §1
# [29] = molecular target: GlcNAc(b1-2)[GlcNAc(b1-6)]Man(a1-6)[GlcNAc(b1-4)][GlcNAc(b1-2)Man(a1-3)]Man(b1-4)GlcNAc(b1-4)GlcNAc
# How it was run: as §1
# [30] = molecular target: GlcNAc(b1-3)[GlcNAc(b1-4)][GlcNAc(b1-6)]GlcNAc
# How it was run: as §1
# GlcNAc(b1-4)GlcNAc = molecular target: GlcNAc(b1-4)GlcNAc
# How it was run: as §1
# [31] = molecular target: GlcNAc(b1-4)GlcNAc(b1-4)GlcNAc(b1-4)GlcNAc(b1-4)GlcNAc(b1-4)GlcNAc
# How it was run: as §1
# Man(b1-4)GlcNAc = molecular target: Man(b1-4)GlcNAc
# How it was run: as §1
# [32] = molecular target: Neu5Ac(a2-3)Gal(b1-3)GlcNAc(b1-2)Man
# How it was run: as §1
# [33] = molecular target: Neu5Ac(a2-3)Gal(b1-3)GlcNAc(b1-4)Gal(b1-4)Glc
# How it was run: as §1
# [34] = molecular target: Neu5Ac(a2-3)Gal(b1-3)[Fuc(a1-4)]GlcNAc
# How it was run: as §1
# [35] = molecular target: Neu5Ac(a2-3)Gal(b1-3)[Neu5Ac(a2-6)]GlcNAc(b1-3)[Fuc(a1-3)[Gal(b1-4)]GlcNAc(b1-6)]Gal(b1-4)Glc
# How it was run: as §1
# [36] = molecular target: Neu5Ac(a2-3)Gal(b1-4)GlcNAc(b1-2)[Neu5Ac(a2-3)Gal(b1-4)GlcNAc(b1-4)]Man(a1-3)[GlcNAc(b1-4)][Neu5Ac(a2-3)Gal(b1-4)GlcNAc(b1-2)[Neu5Ac(a2-3)Gal(b1-4)GlcNAc(b1-6)]Man(a1-6)]Man(b1-4)GlcNAc(b1-4)GlcNAc
# How it was run: as §1
# [37] = molecular target: Neu5Ac(a2-3)Gal(b1-4)[Fuc(a1-3)]GlcNAc(b1-2)Man
# How it was run: as §1
# [38] = molecular target: Neu5Ac(a2-6)Gal(b1-4)GlcNAc(b1-2)Man(a1-3)[Gal(b1-4)GlcNAc(b1-2)Man(a1-6)]Man(b1-4)GlcNAc(b1-4)GlcNAc
# How it was run: as §1
# [39] = molecular target: Neu5Ac(a2-6)Gal(b1-4)GlcNAc(b1-3)Gal(b1-4)GlcNAc(b1-3)Gal(b1-4)GlcNAc(b1-2)Man(a1-3)[Neu5Ac(a2-6)Gal(b1-4)GlcNAc(b1-3)Gal(b1-4)GlcNAc(b1-3)Gal(b1-4)GlcNAc(b1-2)Man(a1-6)]GalNAc
# How it was run: as §1
# [40] = molecular target: Neu5Ac(a2-6)Gal(b1-4)GlcNAc(b1-3)Gal(b1-4)GlcNAc(b1-3)GalNAc
# How it was run: as §1
# Neu5Ac(b2-6)GalNAc = molecular target: Neu5Ac(b2-6)GalNAc
# How it was run: as §1
# Neu5Gc(a2-3)Gal(b1-4)Glc = molecular target: Neu5Gc(a2-3)Gal(b1-4)Glc
# How it was run: as §1
# [41] = molecular target: Neu5Gc(a2-3)Gal(b1-4)GlcNAc
# How it was run: as §1
# [42] = molecular target: Neu5Gc(b2-6)Gal(b1-4)GlcNAc
# How it was run: as §1
binder,measurement,setting,value
B1,glycan array binding signal (z-score),[1],0.178
same,glycan array binding signal (z-score),[2],0.316
same,glycan array binding signal (z-score),[3],0.696
same,glycan array binding signal (z-score),[4],-0.893
same,glycan array binding signal (z-score),[5],-0.671
same,glycan array binding signal (z-score),[6],-1.34
same,glycan array binding signal (z-score),[7],-0.149
same,glycan array binding signal (z-score),[8],0.423
same,glycan array binding signal (z-score),[9],2.63
same,glycan array binding signal (z-score),Gal(a1-6)Glc,-0.988
same,glycan array binding signal (z-score),Gal(b1-2)Gal,0.521
same,glycan array binding signal (z-score),[10],0.308
same,glycan array binding signal (z-score),[11],2.43
same,glycan array binding signal (z-score),[12],-1.13
same,glycan array binding signal (z-score),[13],0.053
same,glycan array binding signal (z-score),[14],-0.488
same,glycan array binding signal (z-score),[15],-0.562
same,glycan array binding signal (z-score),[16],-1.2
same,glycan array binding signal (z-score),[17],-0.469
same,glycan array binding signal (z-score),[18],-0.042
same,glycan array binding signal (z-score),[19],2.96
same,glycan array binding signal (z-score),[20],0.285
same,glycan array binding signal (z-score),[21],1.48
same,glycan array binding signal (z-score),[22],0.945
same,glycan array binding signal (z-score),[23],0.097
same,glycan array binding signal (z-score),[24],-0.072
same,glycan array binding signal (z-score),Gal3S(b1-4)Glc,1.95
same,glycan array binding signal (z-score),[25],3.97
same,glycan array binding signal (z-score),[26],1.22
same,glycan array binding signal (z-score),Gal3S6S(b1-4)GlcNAc,2.56
same,glycan array binding signal (z-score),Gal3S6S(b1-4)GlcNAc6S,2.69
same,glycan array binding signal (z-score),[27],2.45
same,glycan array binding signal (z-score),GalNAc(b1-4)GlcNAc,2.71
same,glycan array binding signal (z-score),[28],-1.14
same,glycan array binding signal (z-score),[29],-0.782
same,glycan array binding signal (z-score),[30],2.58
same,glycan array binding signal (z-score),GlcNAc(b1-4)GlcNAc,-1.17
same,glycan array binding signal (z-score),[31],0.16
same,glycan array binding signal (z-score),Man(b1-4)GlcNAc,-0.306
same,glycan array binding signal (z-score),[32],-0.517
same,glycan array binding signal (z-score),[33],-0.756
same,glycan array binding signal (z-score),[34],0.283
same,glycan array binding signal (z-score),[35],-0.498
same,glycan array binding signal (z-score),[36],0.594
same,glycan array binding signal (z-score),[37],3.11
same,glycan array binding signal (z-score),[38],-0.518
same,glycan array binding signal (z-score),[39],2.42
same,glycan array binding signal (z-score),[40],-0.464
same,glycan array binding signal (z-score),Neu5Ac(b2-6)GalNAc,-0.413
same,glycan array binding signal (z-score),Neu5Gc(a2-3)Gal(b1-4)Glc,-0.801
same,glycan array binding signal (z-score),[41],-0.921
same,glycan array binding signal (z-score),[42],0.145
